Most compounds without a hit are left out; they make up all but 3.9% or so of the library.
VDR inh: vitamin D3 receptor (human) inhibition; AID 504847; hit rate 0.93% among 400,000; P11473; Potency, µM, inactives show max response, negative = inhibition, usual class: inhibitors; VDR-SRC2-3 peptide fluorescence polarization, 2 h; also: % is scaled to controls: 0 for no effect and ±100 for the full control effect
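VDR–SRC2-3 interaction, FP format. Cmpds 23 nl via pintool, brief spin, 2 h ambient incubation.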
PLK1 PBD block: PLK1 (human) polo-box domain binding inhibition; P53350; Plk1 PBD binding of FITC phosphopeptide, fluorescence polarization; Potency, µM, for the others: max response, negative = inhibition, most hits filed as inhibitors; hit rate 2.8% among 360,000; AID 720504; also: series mostly up to about 57 µM; % is scaled to controls: 0 for no effect and ±100 for the full control effect; nearly all actives have a fitted effect of over 65% in size
Tb PFK inh: inhibitors of T. brucei phosphofructokinase; O15648; T. brucei PFK, ADP-Glo luminescence; Potency, µM (top dose mostly 57.5 µM), for inactives: top-dose activity, negative = inhibition, most hits filed as inhibitors; hit rate 0.17% among 330,000; AID 485367;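 also: 0% = uninhibited 1x PFK enzyme wells and -100% = no-enzyme wells; nearly all actives have a fitted effect of over 60% in size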
Target sequence (O15648 whole entry, looked up): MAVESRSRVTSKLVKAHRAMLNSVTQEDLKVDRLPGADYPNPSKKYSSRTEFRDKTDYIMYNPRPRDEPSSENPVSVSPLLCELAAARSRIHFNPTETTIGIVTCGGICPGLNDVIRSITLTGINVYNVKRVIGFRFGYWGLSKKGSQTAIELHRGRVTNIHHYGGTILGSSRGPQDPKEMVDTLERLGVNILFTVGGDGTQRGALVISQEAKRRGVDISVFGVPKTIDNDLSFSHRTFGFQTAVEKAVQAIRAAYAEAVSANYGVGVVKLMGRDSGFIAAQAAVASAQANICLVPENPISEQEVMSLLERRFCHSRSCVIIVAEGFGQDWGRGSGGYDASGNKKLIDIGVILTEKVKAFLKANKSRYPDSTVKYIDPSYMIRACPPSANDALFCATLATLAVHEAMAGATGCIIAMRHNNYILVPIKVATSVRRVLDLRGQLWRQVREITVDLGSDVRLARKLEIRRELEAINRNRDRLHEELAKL
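ADP-Glo luminescence quantified ADP after 45 min at room temperature, with 1.25 nM T. brucei PFK, 0.1 mM ATP and 0.5 mM fructose-6-phosphate in pH 8.0 TEA buffer. qHTS titrations up to 57 µM; curves classified by quality.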
BRCA1 expr act: increases BRCA1 expression; MCF7-BRCA1-FFLuc reporter, luminescence, 48 h; response scale: scaled: vehicle 0%, 10 µM genistein 100%; Potency, µM (top dose mostly 46.1 µM), inactives show top-dose activation, usual class: activators; hit rate 1.1% among 380,000; also: nearly all actives have a fitted effect of over 80% in size
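Cells: MCF7-BRCA1-FFLuc, 2000/well. Exposure: 48 h, 37 °C, 5% CO2. Read: luminescence, 15 min post-substrate. Controls: genistein 10 microM (maximal activation), DMSO (neutral).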
TbPYK inh: confirmation of Trypanosoma brucei pyruvate kinase inhibitors; shares compounds with PLK1 PBD block; recombinant TbPYK, Kinase-Glo ATP luminescence; Potency, µM (series often up to 76.9 µM), inactives show top-dose activity change, negative = inhibition, usual class: inhibitors; hit rate 67% among 890; AID 720569; also: % is scaled to controls: 0 for no effect and ±100 for the full control effect; nearly all actives have a fitted effect of over 70% in size
TbPYK ADP-Glo: orthogonal confirmation of Trypanosoma brucei pyruvate kinase inhibitors | shares compounds with PLK1 PBD block | recombinant TbPYK, ADP-Glo luminescence, 60 min | Potency, µM (doses to about 76.9 µM), without a hit: at the highest dose activity change, negative = inhibition, hits mostly inhibitors | hit rate 62% among 890 | AID 720584; also: % is scaled to controls: 0 for no effect and ±100 for the full control effect; nearly all actives have a fitted effect of over 75% in size
An asterisk follows results filed as active; ? = inconclusive; · = no result shown. Calls follow the shape of the dose curve; as a rule, active = well fitted curve in the direction sought with a large enough effect; inconclusive = small, poorly fitted or top-dose-only effect, or another doubt; inactive = no such curve, though single readings can be large; an effect the other way counts as inactive or inconclusive. Potency is read from the fitted curve at half-maximal effect.

SMILES	VDR inh	PLK1 PBD block	Tb PFK inh	BRCA1 expr act	TbPYK inh	TbPYK ADP-Glo
O=C(c1cccc(S(=O)(=O)N2CCc3ccccc3C2)c1)N1CCN(c2ccc(O)cc2)CC1	-2%	-3%	-13%	-12%	5µM*	14µM*
COc1ccc(C(=O)CSc2nnc(-c3ccco3)c(-c3ccco3)n2)cc1	-20%	27µM*	-12%	-22%	25µM*	35µM*
Cc1ccc(CNC(=O)Cn2cc(S(=O)(=O)Cc3ccccc3Cl)c3ccccc32)cc1	-1%	·	·	·	·	·
N#CC1=C2SCN(c3ccccc3)CN2C(=O)CC1c1cccs1 (centres undefined)	?	27µM*	-15%	-23%	2.8µM*	2.5µM*
CCc1nnc(NS(=O)(=O)c2ccc(NS(=O)(=O)c3ccc(NC(C)=O)cc3)cc2)s1	·	·	-3%	·	·	·
C[C@@H]1CCCCO[C@H](CN(C)C(=O)Nc2cccc3ccccc23)[C@@H](C)CN([C@H](C)CO)C(=O)c2cc(N(C)C)ccc2O1	·	0%	·	-2%	3.5µM*	7.1µM*
CC(=O)NCCNc1nc2cc(-c3ccc(C(=O)N4CCN(C)CC4)cc3)sc2c(=O)n1C	·	1%	·	13%	·	·
COC(=O)c1ccc2nc(-c3ccco3)c(Cc3cccc(F)c3)n2c1	·	?	·	-36%	11µM*	7.9µM*
CC1=C(C(=O)OC2CCCCCC2)C(c2ccc(Cl)cc2Cl)CC(=O)N1 (centres undefined)	1%	·	·	10%	·	·
CCCc1nnc(NC(=O)c2cc3ccccc3oc2=O)s1	-1%	-8%	20%	-19%	·	·
Clc1cccc(Cc2c(-c3ccco3)nc3ccc(Br)cn23)c1	·	11µM*	·	-7%	?	?
Cc1ccc(CN2CCN(/N=C/c3ccccc3)CC2)cc1	0%	1%	1%	-2%	·	·
CN1CCN(S(=O)(=O)c2ccc(N3CCN(c4ccc(O)cc4)CC3)c([N+](=O)[O-])c2)CC1	-7%	-1%	-14%	-34%	11µM*	18µM*
Brc1cccc[n+]1CCCCCC[n+]1ccccc1Br	·	·	·	-13%	·	·
Cc1ccccc1Nc1nc(N)nc(CSCc2c(C)noc2C)n1	-13%	-5%	-6%	-23%	·	·
COc1ccc(C2C=C3CNS(=O)(=O)C3CC2OC(=O)c2ccc(Cl)cc2)cc1 (centres undefined)	-6%	·	·	·	·	·
O=C(O)c1cccc(N2C(=O)C=CC2=O)c1	·	12µM*	·	0%	25µM*	35µM*
Cc1ccc(NC(=O)N2CC3CCCN3c3ccccc32)cc1Cl (centres undefined)	3%	·	·	·	·	·
O=C(CCCOc1ccc(Cl)cc1Cl)NCCCn1ccnc1	15%	-8%	-8%	14%	·	·
Cn1c(=O)[nH]c(=O)c2c1nc(SCC(=O)O)n2Cc1ccccc1	-19%	-10%	0%	-4%	?	?
Cc1ccc(NC(=O)c2cc(N3C(=O)C=CC3=O)ccc2N2CCOCC2)cc1	28µM*	3µM*	?	-55%	10µM*	11µM*
O=C(Nc1cnn(Cc2ccc(Cl)cc2)c1)c1cccs1	?	6.7µM*	-14%	9%	-6%	-13%
O=C(O)c1ccccc1-c1ccc(C=c2sc3nc4cc(Br)cnc4n3c2=O)o1	·	?	·	-10%	14µM*	16µM*
CCN(CC)c1ccc(N)cc1S(=O)(=O)Nc1ccccc1OC	40µM*	3.4µM*	?	-29%	7.9µM*	11µM*
CCOc1ccccc1CNC(=O)c1ccc(Cn2c(=O)c3cccn3c3cccnc32)cc1	2%	·	·	·	·	·
O=C1C=CC(=O)N1c1ccc(-c2nc3ccccc3o2)cc1	·	8.4µM*	·	-26%	-95%	11µM*
CCOC(=O)c1cccc(NC(=O)CSc2nc3cc4ccccc4cc3[nH]2)c1	-7%	·	·	·	·	·
O=c1c2c3c(sc2ncn1/N=C/c1ccco1)CCCC3	-1%	-8%	-5%	18%	·	·

Assay outcomes as filed in PubChem.
